Measurements taken from PubChem BioAssay AID1626 (SRMLSC, 2009).
In all, about 220,000 compounds went through this assay and about 2,000 (0.91%) were called active. Not shown: some 2% with an inconclusive outcome. No stated cut-off is given here; in the data, inconclusive means inhibition above about 80% without an active follow-up result; inactive means below that; test concentration not stated here. A selection follows. Entries with a potency or affinity are not part of this list.

Assay: M. tuberculosis H37Rv growth inhibitors, H37Rv strain (AID 1626);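 further: bacteria incubated seven days before Alamar blue readout; 0% = bacteria only wells and 100% = bacteria with antibiotic wells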
Settings: active compounds read high, concentration not given here

Structure (SMILES) | inhibition
CCN(CC)CCNc1nc2cc(OC)c(OC)cc2c2nc(-c3ccccc3)nn12 | 75% (inactive)
CCN(CC)CCCNc1nc2cc(OC)c(OC)cc2c2nc(-c3cccnc3)nn12 | 7.65% (inactive)
CC(C)C(NS(=O)(=O)c1cccs1)C(=O)N(C)Cc1ccccc1 (stereo unspecified) | -0.19% (inactive)
Cc1cc(NC(=O)CSc2nnc(C3CC3)n2N)c([N+](=O)[O-])cc1C | -1.15% (inactive)
CCCCCCCn1c2c(c(=N)c3c1CCC3)CCCC2 | 13.8% (inactive)
CCCCCCn1c2c(c(=N)c3c1CCC3)CCC2 | 1.15% (inactive)
CCCCCn1c2c(c(=N)c3ccccc31)CCC2 | 7.75% (inactive)
CCCCCCCn1c2c(c(=N)c3ccccc31)CCC2 | 9.19% (inactive)
CCCCCCCCCn1c2c(c(=N)c3c1CCC3)CCC2 | 56.5% (inactive)
CCCCn1c2c(c(=N)c3c1CCC3)CCC2 | -7.84% (inactive)
COC(=O)Cc1c(O)ccn(C2CC2)c1=O | -1.41% (inactive)
CC(C)C(NS(=O)(=O)c1cccs1)C(=O)NCc1ccccc1Cl (stereo unspecified) | -0.44% (inactive)
Cn1c(SCC(=O)N2CCCc3ccccc32)nnc1-c1cccs1 | 11.9% (inactive)
COc1cc(NC(=O)c2ccccc2)c(OC)cc1NC(=O)CN1CCCCC1 | 25.5% (inactive)
COc1cc(NC(=O)c2ccc(Cl)cc2)c(OC)cc1NC(=O)CN1CCOCC1 | -0.92% (inactive)
Cc1cc(NC(=O)c2cc(-c3ccccc3)on2)no1 | -3.83% (inactive)
CCOC(=O)CC(=O)CSc1nc(C)cc(-c2cccnc2)c1C#N | 0.1% (inactive)
CN(C)CCCn1c(=O)n(Cc2ccco2)c(=O)c2c3c(sc21)CCCCC3 | -6.11% (inactive)
CCn1c(=O)n(CCc2ccccc2)c(=O)c2c3c(sc21)CCCC3 | 0.77% (inactive)
O=c1c2c3c(sc2nc(NCCO)n1CCc1ccccc1)CCCCC3 | 5.74% (inactive)
CN(C)CCCNc1nc2sc3c(c2c(=O)n1CCc1ccccc1)CCCCC3 | 76.4% (inactive)
CC1=C(C(=O)Nc2ccccc2)C(c2ccccn2)n2nc(CCCO)nc2N1 (stereo unspecified) | 2.92% (inactive)
Cn1c(Sc2ccc(C(F)(F)F)cc2[N+](=O)[O-])nnc1-c1ccccc1 | 0.5% (inactive)
CCc1ccc(CNCc2cccs2)cc1 | -12.3% (inactive)

Structure (SMILES) | inhibition
CCc1nc(NCCc2ccccn2)c2nnn(Cc3ccccc3F)c2n1 | 7.39% (inactive)
CCN1CCN(CCCNC(=O)c2ccc(/C=C3/Sc4ccccc4N(Cc4ccccc4F)C3=O)cc2)CC1 | 1.17% (inactive)
CN1CCN(CCCNC(=O)c2ccc(/C=C3\Sc4ccccc4N(Cc4ccccc4F)C3=O)cc2)CC1 | 33.6% (inactive)
NC(N)=NS(=O)(=O)c1ccc(NC(=S)NC(=O)/C=C/c2cccs2)cc1 | 3.44% (inactive)
CCOC(=O)c1c(-c2ccncc2)csc1N | 9.94% (inactive)
c1cc(-c2ccncc2)ccn1 | 2.83% (inactive)
O=C(NC(=S)Nc1ccccc1[N+](=O)[O-])c1ccccc1Cl | -1.52% (inactive)
O=C(Nc1ccccc1)OCCCc1ccccc1 | 5.86% (inactive)
COc1ccc(C2C=C(C34CC5CC(CC(C5)C3)C4)NC(=S)N2)cc1 (stereo unspecified) | 1.23% (inactive)
COC(=O)CSc1nc(-c2cccs2)ccc1C#N | -2.21% (inactive)
COC(=O)c1sc2ccccc2c1N | 2.95% (inactive)
COC(=O)CSc1nc2cc(C)ccc2cc1C#N | -2.11% (inactive)
COC(=O)CSc1nc(C)cc(C)c1C#N | -8.05% (inactive)
COC(=O)c1sc2cnccc2c1N | -1.77% (inactive)
COC(=O)CSc1[nH]c(=O)cc(C)c1C#N | -7.37% (inactive)
COc1cc(SC)ccc1C(=O)OCC(=O)NC1CC1 | 2.29% (inactive)
CCOC(=O)CSc1snnc1C | -2.01% (inactive)
CN(c1ccccc1)S(=O)(=O)c1cccc(Cl)c1Cl | -4.92% (inactive)
c1ccc(-c2ccnc3nc(N4CCN(c5ccccc5)CC4)nn23)cc1 | 6.16% (inactive)
c1ccc(Oc2ccc(-c3ccnc4nc(N5CCN(c6ccccc6)CC5)nn34)cc2)cc1 | 20.8% (inactive)
CNC(=S)NNC(=O)c1sccc1OCc1ccc(Cl)cc1Cl | -2.33% (inactive)
N#CC1CCN(c2ncccc2[N+](=O)[O-])CC1 | -9.15% (inactive)
COc1ccc(OC)c(-c2cc(C3CCN(c4ncccc4[N+](=O)[O-])CC3)[nH]n2)c1 | -8.76% (inactive)
Cc1nnc(SCc2nc3ccccc3c(=O)n2-c2ccccc2Cl)n1N | 2.11% (inactive)

Structure (SMILES) | inhibition
Cc1cccc(C)c1NC(=O)c1c(C)nn(-c2ccccc2)c1Cl | -2.35% (inactive)
O=C(O)CSc1ccnc2cc(Cl)ccc12 | 3.22% (inactive)
CCN(CC)C(=O)Oc1ccnc2cc(Cl)ccc12 | 2.84% (inactive)
O=C(COc1ccccc1Cl)Nc1ccc2c(c1)OCCO2 | 5.61% (inactive)
COC(=O)c1ccccc1NC(=O)c1cc(C2CC2)on1 | 4.32% (inactive)
CCc1ccccc1NC(=O)c1cc(C2CC2)on1 | 8.45% (inactive)
COc1ccc(-c2csc(N3C(=O)C4C5c6ccccc6C(c6ccccc65)C4C3=O)n2)cc1 (stereo unspecified) | 49% (inactive)
CCc1c(C#N)c(SCCC(=O)Nc2ccc(F)cc2)nc2c1C(=O)CC(C)(C)C2 | 6.22% (inactive)
O=C(NC1CC1)c1cc2c(F)cccc2s1 | -6.42% (inactive)
O=C(c1c(F)cccc1F)N1CCCC1 | -1.31% (inactive)
COc1ccc(C(=O)OC(C(=O)c2ccc(C)cc2)c2ccccc2)cc1 (stereo unspecified) | 9.22% (inactive)
C/C(=N/NC(=O)c1cc(-c2ccc(Cl)s2)[nH]n1)c1ccco1 | 40.6% (inactive)
CC1(C)CC(=O)C=C(c2cccc3c2oc2ccccc23)C1 | 8.8% (inactive)
COC(=O)[C@@H]1C[C@H]1[C@@H](NS(=O)(=O)c1ccccc1)c1ccccc1 | -5.22% (inactive)
C/C(=N\N=C(/N)SC1CC(=O)N(c2ccccc2)C1=O)c1cccs1 (stereo unspecified) | 3.4% (inactive)
C/C(=N\N=C(/N)SC1CC(=O)N(c2ccc(Cl)cc2)C1=O)c1cccs1 (stereo unspecified) | 64.5% (inactive)
CN(C(=O)COC(=O)/C=C/c1ccc2ccccc2n1)C1CCS(=O)(=O)C1 (stereo unspecified) | 14.9% (inactive)
COC(=O)CNC(=O)COC(=O)/C=C/c1ccc2ccccc2n1 | 61.8% (inactive)
CC(O)/C=C/c1ccc2ccccc2n1 (stereo unspecified) | 10.2% (inactive)
O=C(O)/C=C/c1ccc2ccccc2n1 | -1.78% (inactive)
COc1cc(NC(=O)C2CC(=O)NC3=C2C(=O)CCC3)cc(OC)c1 (stereo unspecified) | -7.6% (inactive)
CC(=O)O[C@]1(c2ccccc2)CCN(C)[C@H]2CCCC[C@@H]21 | -5.42% (inactive)
Cc1ccc(Cn2nnc3c(=O)n(CC(=O)c4ccccc4)cnc32)cc1 | 4.84% (inactive)
CC(=O)N1C(=O)N(C)C2C1N(C)C(=O)N2C(C)=O (stereo unspecified) | -8.79% (inactive)

Structure (SMILES) | inhibition
C=CCOC(=O)C1=C(C)NC(=S)C(C#N)(CC=C)C1c1ccccc1Cl (stereo unspecified) | -0.05% (inactive)
Cc1ccc2c(C)nc(N/C(N)=N/S(=O)(=O)c3ccc([N+](=O)[O-])cc3)nc2c1 | 13% (inactive)
Cc1ccc(S(=O)(=O)/N=C(\N)Nc2nc(C)c3ccccc3n2)cc1 | 9.4% (inactive)
CCCOc1ccc(N2C(=O)CC(SC(=N)N3N=C(c4ccccc4)CC3c3ccccc3)C2=O)cc1 (stereo unspecified) | 75.6% (inactive)
CCN(CC)S(=O)(=O)c1ccc(NC(=O)C(C)N(c2ccccc2)S(C)(=O)=O)cc1 (stereo unspecified) | -1.18% (inactive)
Cc1cccc(-c2nsc(SCC(=O)Nc3cc(C)on3)n2)c1 | 70.6% (inactive)
COc1ccc(-c2nnc3ccc(SCC(=O)NCC4CCCO4)nn23)cc1 (stereo unspecified) | -3.46% (inactive)
CCc1ccc2nc(-c3cccc(C)c3)nc(SCC(=O)NCC3CCCO3)c2c1 (stereo unspecified) | -13% (inactive)
COc1ccc(-c2nnc(SCC(=O)NCC3CCCO3)n2C)cc1 (stereo unspecified) | -4.37% (inactive)
Cc1cc(NS(=O)(=O)c2ccccc2)n(-c2ccccc2)n1 | -2.44% (inactive)
CCC(=O)N1CCc2cc(S(=O)(=O)NCCC(=O)N3CCN(c4ccccn4)CC3)ccc21 | -5.78% (inactive)
COc1cc(/C=N/NC(=O)COc2ccccc2[N+](=O)[O-])ccc1OC(=O)c1ccco1 | 4.21% (inactive)
Cn1ccnc1SCC(=O)Nc1ccc(Oc2ccccc2)cc1 | 3.6% (inactive)
CCCN1CCN(CCCNC(=O)C2CCN(c3nnc(-n4cccc4)s3)CC2)CC1 | -6.41% (inactive)
O=C(CSc1nc(-c2ccccc2Cl)ns1)NCc1ccco1 | 24.3% (inactive)
NC(=O)CSc1nc(-c2ccccc2Cl)ns1 | -12.5% (inactive)
COc1ccc(-n2c(C)cc(SC)c(C(C)=O)c2=S)cc1 | 1.47% (inactive)
CC(Sc1nnnn1-c1ccccc1)C(=O)Nc1ccc(Cl)cn1 (stereo unspecified) | -7.65% (inactive)
CC(Sc1nncn1C)C(=O)Nc1ccc(Cl)cn1 (stereo unspecified) | 4.99% (inactive)
Cc1nn(-c2ccc([N+](=O)[O-])cc2)c2c1C(c1cccc(Br)c1)N1C(=N2)C(=O)Nc2ccccc21 (stereo unspecified) | 73% (inactive)
Cc1nn(-c2ccccc2)c2c1C(c1ccc(Cl)cc1)N(c1ccccc1)C(=O)N2 (stereo unspecified) | 63.4% (inactive)
COc1cccc(C2c3c(C)nn(-c4ccc([N+](=O)[O-])cc4)c3N=C3C(=O)Nc4ccccc4N32)c1 (stereo unspecified) | 72.8% (inactive)
Cc1nn(-c2ccccc2)c2c1C(c1ccc([N+](=O)[O-])cc1)C(C#N)=C(N)O2 (stereo unspecified) | -9.83% (inactive)
Cc1c(NC(=O)C(C)OC(=O)COc2cccc3c2OC(C)(C)C3)c(=O)n(-c2ccccc2)n1C (stereo unspecified) | 0.88% (inactive)
